The source made the active and inactive calls. Unless noted, how the calls were made is not given here.
Assays:
[1] = compounds binding Alexa647 anti-His antibody – biochemical, small-molecule microarray, 635 nm fluorescence, artefact control for SMM control protein annotation, primary screen (AID 1128); conditions: higher = more signal;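 further: score merges feature fluorescence with signal-to-noise for each printed compound spot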
[2] = test system: Human papillomavirus type 1a E7 protein (residues 1-88); test: HPV1a E7 small-molecule binders, primary screen, biochemical, small-molecule microarray, residues 1-88, 635 nm (AID 1129); conditions: small-molecule microarray binding, fluorescence 635 nm; higher = more signal
[3] = molecular target: Focal adhesion kinase 1 (Homo sapiens) (UniProt Q05397); test: PTK2 protein binding on printed compound slides – biochemical, small-molecule microarray, 635/667 nm fluorescence, BSA, DTT, primary screen (AID 1130); conditions: 635 nm fluorescence, higher = more signal;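 further: composite of spot emission at 667 nm and signal to noise over triplicate slides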
Focal adhesion kinase 1 (Homo sapiens), sequence (Q05397 whole entry, looked up): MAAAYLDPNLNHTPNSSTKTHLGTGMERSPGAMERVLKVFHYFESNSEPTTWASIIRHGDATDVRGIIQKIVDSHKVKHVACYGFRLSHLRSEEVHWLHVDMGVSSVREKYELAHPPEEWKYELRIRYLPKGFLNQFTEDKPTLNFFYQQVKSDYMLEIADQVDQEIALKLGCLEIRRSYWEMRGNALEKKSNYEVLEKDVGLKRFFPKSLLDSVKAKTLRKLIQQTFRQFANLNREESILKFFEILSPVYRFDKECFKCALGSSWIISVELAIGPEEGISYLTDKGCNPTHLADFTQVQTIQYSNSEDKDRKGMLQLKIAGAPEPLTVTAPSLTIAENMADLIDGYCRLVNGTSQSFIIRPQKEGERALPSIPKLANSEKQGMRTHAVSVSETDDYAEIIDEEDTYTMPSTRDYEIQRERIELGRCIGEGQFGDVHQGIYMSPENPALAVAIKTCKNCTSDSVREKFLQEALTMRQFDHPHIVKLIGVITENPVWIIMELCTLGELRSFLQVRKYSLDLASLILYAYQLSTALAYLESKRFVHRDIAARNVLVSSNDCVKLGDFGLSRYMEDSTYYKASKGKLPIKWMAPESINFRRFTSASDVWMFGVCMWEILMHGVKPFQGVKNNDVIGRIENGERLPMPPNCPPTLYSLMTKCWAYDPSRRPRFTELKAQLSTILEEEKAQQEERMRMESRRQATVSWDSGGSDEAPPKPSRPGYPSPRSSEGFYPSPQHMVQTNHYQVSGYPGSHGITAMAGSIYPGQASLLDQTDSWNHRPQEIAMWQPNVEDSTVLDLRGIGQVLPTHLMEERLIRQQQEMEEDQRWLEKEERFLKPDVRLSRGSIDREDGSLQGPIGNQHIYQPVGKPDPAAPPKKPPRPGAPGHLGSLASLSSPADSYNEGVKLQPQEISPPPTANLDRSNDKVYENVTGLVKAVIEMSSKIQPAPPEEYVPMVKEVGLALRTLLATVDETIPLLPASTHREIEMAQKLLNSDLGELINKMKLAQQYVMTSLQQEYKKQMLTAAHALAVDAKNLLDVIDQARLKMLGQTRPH

[4] = test system: Fibrinogen (Alexa647-labelled); test: Alexa647-fibrinogen binding to printed small molecules – biochemical, small-molecule microarray, 635/667 nm fluorescence, artefact control for SMM control-protein annotation, profiling panel (AID 1131); conditions: fibrinogen-A647 binding fluorescence, higher = more signal;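 further: z-score merges 667 nm fluorescence with per-spot signal-to-noise over triplicate slides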
[5] = molecular target: Follistatin (Homo sapiens) (UniProt P19883); test: FST protein binding to printed compounds – biochemical, small-molecule microarray, 635/667 nm fluorescence, primary screen (AID 1132); conditions: 635 nm fluorescence, higher = more signal
Follistatin (Homo sapiens), sequence (P19883 whole entry, looked up): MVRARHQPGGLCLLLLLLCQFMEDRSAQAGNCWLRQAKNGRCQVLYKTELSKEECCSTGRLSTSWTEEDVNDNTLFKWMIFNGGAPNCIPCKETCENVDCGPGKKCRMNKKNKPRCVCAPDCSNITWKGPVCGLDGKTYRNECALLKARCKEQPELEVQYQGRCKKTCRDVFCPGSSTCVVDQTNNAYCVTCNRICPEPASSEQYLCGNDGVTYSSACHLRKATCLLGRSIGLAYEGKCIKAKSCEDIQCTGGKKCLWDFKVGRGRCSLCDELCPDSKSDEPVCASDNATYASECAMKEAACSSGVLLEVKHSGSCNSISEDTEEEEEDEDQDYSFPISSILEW

[6] = molecular target: Fibroblast growth factor 2 (Homo sapiens) (UniProt P09038); test: basic fibroblast growth factor binding to printed compounds – biochemical, small-molecule microarray, 635/667 nm fluorescence, primary screen (AID 1133); conditions: FGF2, fluorescence 635/667, higher = more signal
Fibroblast growth factor 2 (Homo sapiens), sequence (P09038 whole entry, looked up): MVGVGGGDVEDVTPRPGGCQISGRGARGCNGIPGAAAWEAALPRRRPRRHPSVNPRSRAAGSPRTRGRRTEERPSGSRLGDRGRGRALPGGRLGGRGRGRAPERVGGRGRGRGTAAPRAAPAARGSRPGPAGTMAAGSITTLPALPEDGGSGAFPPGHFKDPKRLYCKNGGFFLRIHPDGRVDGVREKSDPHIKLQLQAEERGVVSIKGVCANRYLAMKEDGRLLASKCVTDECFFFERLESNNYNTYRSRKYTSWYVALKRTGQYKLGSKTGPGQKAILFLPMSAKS

[7] = JC-1 mitochondrial potential readout, lung cancer cells – cell-based, A549, JC-1 fluorescence, basal, 24 h, 100 nL, profiling panel (AID 1138); conditions: higher = more signal;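 further: A549 lung adenocarcinoma cells under basal conditions with no added stimulus; test concentration not given here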
Lefty1 = Lefty1 protein binding to printed compounds – biochemical, small-molecule microarray, 635/667 nm fluorescence, primary screen (AID 1139); conditions: fluorescence 635/667, higher = more signal
[8] = test system: wheat germ agglutinin (Triticum aestivum), Alexa647-labelled; test: Alexa647-WGA lectin binding to printed small molecules – biochemical, small-molecule microarray, 635/667 nm fluorescence, artefact control for SMM control-protein annotation, profiling panel (AID 1140); conditions: WGA-A647 binding, 635 nm fluorescence, higher = more signal;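 further: score merges 667 nm feature emission with signal to noise over triplicate slides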
[9] = molecular target: Luciferin 4-monooxygenase (Photinus pyralis) (UniProt P08659); test: inhibition of purified Photinus pyralis luciferase – biochemical, luminescence, purified enzyme, 2006 set, primary screen (AID 1141); conditions: purified firefly luciferase, SteadyGlo luminescence, 30 min; higher = more signal, called active from +8 up or from −8 down;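 further: cell-free assay with purified firefly luciferase at 100 ng per well in PBS; test concentration not given here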
Luciferin 4-monooxygenase (Photinus pyralis), sequence (P08659 whole entry, looked up): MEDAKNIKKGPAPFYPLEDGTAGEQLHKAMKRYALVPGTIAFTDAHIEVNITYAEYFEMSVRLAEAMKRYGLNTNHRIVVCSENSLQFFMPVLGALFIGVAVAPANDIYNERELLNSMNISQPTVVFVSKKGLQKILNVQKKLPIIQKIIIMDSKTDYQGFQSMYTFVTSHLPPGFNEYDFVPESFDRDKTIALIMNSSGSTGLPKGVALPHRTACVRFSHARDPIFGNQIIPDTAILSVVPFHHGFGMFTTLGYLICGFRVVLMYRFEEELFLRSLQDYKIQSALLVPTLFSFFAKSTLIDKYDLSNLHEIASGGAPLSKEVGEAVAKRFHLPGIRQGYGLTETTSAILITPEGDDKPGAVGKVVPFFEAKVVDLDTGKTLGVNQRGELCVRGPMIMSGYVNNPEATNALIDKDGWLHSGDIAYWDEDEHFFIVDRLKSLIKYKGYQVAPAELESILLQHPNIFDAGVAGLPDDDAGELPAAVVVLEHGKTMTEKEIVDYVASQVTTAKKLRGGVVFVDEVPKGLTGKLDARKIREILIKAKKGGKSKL

[10] = test system: Wnt5a (protein binding on small-molecule microarray); test: small molecules binding Wnt5a protein – biophysical, small-molecule microarray, 635/667 nm fluorescence, primary screen (AID 1142); conditions: 635 nm fluorescence, higher = more signal;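 further: fluorescence read at 667 nm with signal to noise per printed feature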
[11] = ATP-based viability of Huh7 replicon cells – cell-based, CellTiter-Glo luminescence, basal, 48 h, cytotoxicity control for HCV replication inhibitor project, primary screen (AID 1143); conditions: higher = more signal, called active from +8 up or from −8 down;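 further: Huh7 hepatoma cells carrying a hepatitis C replication reporter with no stimulus; test concentration not given here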
[12] = Pseudomonas biofilm growth suppression – PAO1 strain, BacTiter-Glo luminescence, LB-PBS, primary screen (AID 1144); conditions: P. aeruginosa PAO1 biofilm, 12 h, higher = more signal
[13] = basal CRE-LacZ reporter activity in PC12 – cell-based, unstimulated, primary screen (AID 1145); conditions: no forskolin, luminescence, 4.5 h, higher = more signal, called active from +8 up or from −8 down
[14] = forskolin-driven CRE-LacZ activity in PC12 – cell-based, CRE-LacZ reporter, forskolin-stimulated, primary screen (AID 1146); conditions: luminescence, 4.5 h, higher = more signal, called active from +8 up or from −8 down;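 further: PC12 cells with 6xCRE LacZ reporter stimulated by forskolin 10 µM; beta-galactosidase reporter signal reflecting CREB driven transcription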
[15] = molecular target: Streptavidin (Streptomyces avidinii) (UniProt P22629); test: compounds binding control protein streptavidin – biophysical, small-molecule microarray, 635/667 nm fluorescence, artefact control for SMM compound annotation, primary screen (AID 1147); conditions: higher = more signal;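 further: signal reflects streptavidin binding to arrayed compounds as a control protein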
Streptavidin (Streptomyces avidinii), sequence (P22629 whole entry, looked up): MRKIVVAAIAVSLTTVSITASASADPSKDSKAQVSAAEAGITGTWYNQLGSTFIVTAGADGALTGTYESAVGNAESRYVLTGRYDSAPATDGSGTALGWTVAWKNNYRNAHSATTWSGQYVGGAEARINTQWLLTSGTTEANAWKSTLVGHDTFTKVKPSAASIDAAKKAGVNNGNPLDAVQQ

[16] = probe aInhba binding on compound microarray – biochemical, small-molecule microarray, 635/667 nm fluorescence, primary screen (AID 1148); conditions: higher = more signal;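 further: score merges 667nm spot fluorescence with signal-to-noise for antibody binding to printed compounds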
Torsin-1A (Homo sapiens) [17] = molecular target: Torsin-1A (Homo sapiens) (UniProt O14656); test: TOR1A wild-type binding on microarray – cell lysate, small-molecule microarray, lysate, 635/667 nm, primary screen (AID 1149); conditions: COS7 hTOR1A-WT lysate, 635 nm fluorescence, higher = more signal
Torsin-1A (Homo sapiens), sequence (O14656 whole entry, looked up): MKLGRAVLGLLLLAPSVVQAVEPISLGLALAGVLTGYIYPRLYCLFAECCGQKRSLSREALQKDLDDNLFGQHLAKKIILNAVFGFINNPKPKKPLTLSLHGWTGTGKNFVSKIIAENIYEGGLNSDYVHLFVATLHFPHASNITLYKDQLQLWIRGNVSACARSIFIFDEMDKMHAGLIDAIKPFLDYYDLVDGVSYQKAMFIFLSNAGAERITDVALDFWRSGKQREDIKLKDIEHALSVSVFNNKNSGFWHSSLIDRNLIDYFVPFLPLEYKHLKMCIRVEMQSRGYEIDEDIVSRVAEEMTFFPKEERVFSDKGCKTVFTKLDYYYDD

Torsin-1A (Homo sapiens) [18] = molecular target: Torsin-1A (Homo sapiens) (UniProt O14656); test: torsin A mutant lysate binding on microarrays – cell lysate, small-molecule microarray, COS7 lysate, 635/667 nm fluorescence, primary screen (AID 1150); conditions: COS7 hTOR1A mutant lysate, 635 nm fluorescence, higher = more signal;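 further: score pools 667 nm emission and signal to noise measuring lysate protein binding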
[19] = test system: Sonic hedgehog protein (Shh); test: Sonic hedgehog microarray binding compounds – biochemical, small-molecule microarray, 635/667 nm fluorescence, primary screen (AID 1151); conditions: 635 nm fluorescence, higher = more signal;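 further: Shh protein binding to compounds spotted on small-molecule microarray slides; score combines spot fluorescence intensity with signal-to-noise across triplicate slides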

SMILES	composite z-score [1]	composite z-score [2]	composite z-score [3]	composite z-score [4]	composite z-score [5]	composite z-score [6]	z-score [7]	composite z-score (Lefty1)	composite z-score [8]	z-score [9]	composite z-score [10]	z-score [11]	z-score [12]	z-score [13]	z-score [14]	composite z-score [15]	composite z-score [16]	composite z-score (Torsin-1A (Homo sapiens) [17])	composite z-score (Torsin-1A (Homo sapiens) [18])	composite z-score [19]
CC(C)CNC(=O)[C@@H]1c2ccccc2C(=O)N(Cc2cc(F)cc(C(F)(F)F)c2)[C@H]1c1ccc(CO)cc1	0.437	0.538	0.0403	0.626	1.02	0.721	2.47	-0.0543	0.042	-1.38 (inactive)	0.342	-0.959 (inactive)	0.96 (inactive)	0.001 (inactive)	-0.372 (inactive)	0.111	0.117	0.71	0.192	0.465
COc1cc2c(cc1O)C(C)N(Cc1cc3c(cc1Br)OCO3)CC2 (stereo not given)	-0.408	-1.4	-0.618	-1.01	-0.381	-0.437	-0.472	-0.46	-0.55	-0.499 (inactive)	-0.131	-3.33 (inactive)	0.3 (inactive)	1.27 (inactive)	0.861 (inactive)	-0.679	-0.157	-1.12	-0.829	-0.836
[N-]=[N+]=NCc1ccccc1C[C@]1(C(=O)NCC(O)CO)N=C(c2ccc(OCCCO)cc2)O[C@H]1c1ccccc1CN=[N+]=[N-] (stereo not given in full)	2.73	1.2	0.116	0.973	1.3	0.495	0.618	-0.204	0.205	-0.0074 (inactive)	0.493	-4.68 (inactive)	-0.998 (inactive)	0.447 (inactive)	-1.32 (inactive)	0.661	0.404	0.408	1.09	-0.881
Cc1ccc(S[C@]2(C(=O)NC(C)C)CC(=O)N(Cc3ccccc3C(F)(F)F)[C@@H]2c2ccc(CO)cc2I)cc1	1.15	-0.0732	0.955	-0.515	0.0697	-0.848	-0.279	-1.03	-0.229	1.35 (inactive)	-0.38	-4.73 (inactive)	-0.9 (inactive)	-0.141 (inactive)	1.12 (inactive)	-0.281	-0.239	-0.93	-1.17	-0.181
CN(C)CCCNC(=O)[C@@]1(c2ccc([N+](=O)[O-])cc2)CC(=O)N(CC23CC4CC(CC(C4)C2)C3)[C@@H]1c1ccc(CO)cc1	1.03	1.19	0.703	0.807	1.28	0.844	0.742	0.99	0.955	0.292 (inactive)	0.461	-5.82 (inactive)	-0.262 (inactive)	-0.295 (inactive)	-0.741 (inactive)	2.03	0.641	-0.183	0.0626	0.989
CC(C)N1CC=CC23O[C@@H]4C=CCOC(=O)[C@@H]4[C@H]2C(=O)N(C(C)CO)[C@@H]3C1=O (stereo not given in full)	-0.221	-0.915	-0.202	-0.179	-0.901	-0.678	-0.374	-0.941	-0.158	0.169 (inactive)	-0.517	0.394 (inactive)	0.995 (inactive)	-0.619 (inactive)	-0.544 (inactive)	-0.23	-0.161	-1.33	-1.43	-0.753
CC1CC/C=C\[C@H]2OC34C=CCN(CCN5CCOCC5)C(=O)[C@H]3N(CCO)C(=O)[C@@H]4C2C(=O)O1 (stereo not given in full)	2.67	-0.959	-0.583	0.187	-0.361	-0.0989	-0.213	-0.887	-0.176	0.749 (inactive)	-0.249	-0.894 (inactive)	0.463 (inactive)	-0.216 (inactive)	-0.626 (inactive)	-0.638	-0.178	0.161	0.213	-0.636
O=C1O[C@@H](c2ccccc2)[C@@H](c2ccccc2)N2[C@@H](c3ccccc3OCCO)[C@]3(C(=O)Nc4ccc(C#CC5=CCCCC5)cc43)[C@@H](C(=O)NC[C@H](O)c3ccccc3)[C@H]12	1.08	1.13	0.0363	0.883	0.961	1.51	-1.69	1.02	-0.186	-1.32 (inactive)	0.361	-6.39 (inactive)	-0.534 (inactive)	-1.56 (inactive)	-1.15 (inactive)	0.625	0.162	0.385	-0.0373	1.99
CCCN1C(=O)[C@]2(Cc3ccccc3)N=C(c3ccc(OCCCO)cc3)O[C@@H]2c2ccccc21	1.9	1.22	0.0605	0.962	1.46	1.63	1.44	0.951	0.751	-4.12 (inactive)	1.19	-5.27 (inactive)	-0.204 (inactive)	1.04 (inactive)	-1.11 (inactive)	0.501	0.872	0.317	0.773	1.84
CC(C)CN1C(=O)[C@@]2(c3ccc([N+](=O)[O-])cc3)CC(=O)N(CC34CC5CC(CC(C5)C3)C4)[C@@H]2c2ccc(CO)cc21	2.34	-0.636	-0.253	0.233	-1.16	-1.14	-0.422	-0.969	-0.323	0.0209 (inactive)	-0.765	-4.16 (inactive)	-1.58 (inactive)	-0.348 (inactive)	0.134 (inactive)	-0.877	-0.128	-1.22	-1.08	-1.51

— PubChem BioAssay
